High-throughput results from PubChem BioAssay.
Most compounds without a hit are left out; they make up all but 7.9% or so of the library.
HCV inhibitor = qHTS Assay for Inhibitors of Hepatitis C Virus (HCV); Huh7.5.1 HCVcc-Cre infection, luciferase reporter, 44 h; Potency, µM (series often up to 41.8 µM), for the others: top-dose activity change, negative = inhibition, usual class: inhibitors; 340,000 compounds, 3.4% hits; AID 651820, 2012; active means well fitted inhibition curve with a large enough effect; inconclusive means small, poorly fitted or top-dose-only effect, or another doubt; inactive means no such curve, though single readings can be large or run the other way; further: potency means the concentration at half of the fitted maximal effect
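HCVcc-Cre virus at an moi near 0.5 was added right after compound to cells cultured 4 h from seeding (1,000 cells/well). Luciferase activity was determined 44 h later, 15 min after substrate addition at RT.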
LASV entry inh = qHTS for Inhibitors of binding or entry into cells for Lassa Virus; Lassa virus pseudotype entry inhibition, cell reporter; Potency, µM (highest dose often 37.9 µM), for the others: top-dose activity change, negative = inhibition, most hits filed as inhibitors; 300,000 compounds, 1.2% hits; AID 540256, 2011; calls by dose curve; tested in HEK293 cells; further: potency means the concentration at half of the fitted maximal effect; nearly all actives have a fitted effect of over 50% in size
MARV entry inh = qHTS for inhibitors of binding or entry into cells for Marburg Virus; Marburg virus pseudotyped entry inhibition, cell reporter; Potency, µM (top dose mostly 37.8 µM), for inactives: top-dose activity change, negative = inhibition, hits mostly inhibitors; 300,000 compounds, 1.8% hits; calls by dose curve; tested in HEK293 cells; further: potency means the concentration at half of the fitted maximal effect
FMDV inh = High Throughput Screening for Foot and Mouth Disease Virus Antivirals | FMDV antiviral cell-based qHTS | Potency, µM (top dose mostly 57.9 µM), for inactives: top-dose activity change, negative = inhibition, most hits filed as inhibitors | 410,000 compounds, 1.2% hits | AID 1159524, 2015; calls by dose curve; tested in HEK293T cells; further: read-out not given here; potency means the concentration at half of the fitted maximal effect; nearly all actives have a fitted effect of over 45% in size
HCMV inh = qHTS Assay for inhibitors of the human cytomegalovirus (HCMV); HFF cells, HCMV-luciferase reporter, 72 h; hits give low values; activity change, negative = inhibition, % at 57.5 µM; 410,000 compounds, 4.5% hits; AID 1259415, 2018; in the data active means activity change below about -60%; inconclusive means no clear call, values can overlap the other calls; inactive means above about -39%
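Two-dose cell screen: HFF monolayers treated with compounds and infected with luciferase-expressing HCMV at 1 PFU/cell, 72 h at 37C, then lysed for luciferase measurement.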
Starred values were filed as active, the others as inactive; ? = inconclusive; / = not tested or not shown; [ ] = remark or other dose. On the % scale 0 is the no-effect control and ±100 the full control effect.

SMILES	HCV inhibitor	LASV entry inh	MARV entry inh	FMDV inh	HCMV inh
CCOC(=O)c1ccc(NC(=O)c2c(NCc3cc(OC)c(OC)cc3OC)sc3c2CCCC3)cc1	/	12.7%[46.1 µM]	/	-22.4%	-20.9
CCOc1cccc2sc(NC(=O)c3ccc(S(=O)(=O)N4CCCCC4)cc3)nc12	/	16.8%[46.1 µM]	/	?	-8.1
Cc1cc(Cl)ccc1OC(C)C(=O)Nc1ccccc1N1CCOCC1 (stereo not given)	10µM*	?	?	?	-37.8
O=C(NCCC1=CCCCC1)c1ccc(F)cc1	1.0%	10µM*	?	?	-29.1
CSc1ccc(CNc2nnnn2C)cc1	4.4%	19.3%[46.1 µM]	-16.0%[46.1 µM]	-15.8%	-80.6*
Cc1ccc(-n2ncc3c(N4CCN(C)CC4)ncnc32)cc1C	/	15.9%[46.1 µM]	/	-37.4%	24.0
CS(=O)(=O)c1ccc(Nc2cc3c(cn2)ncn3Cc2ccco2)cc1	/	/	/	/	-18.4
COc1cc(/C=C/c2ccc3cccc(O)c3n2)cc(Br)c1OC	11.2µM*	-14.0%	?	-27.0%	?
CC(=O)N1CCCc2cc(S(=O)(=O)N3CCC(C(=O)NCCC(C)C)CC3)ccc21	/	-1.2%[46.1 µM]	/	-3.3%	5.6
Oc1ccc(Br)cc1/C=N/Nc1nc(N2CCCCC2)nc(N2CCOCC2)n1	?	-20.2%[46.1 µM]	2.51µM*	-17.6%	?
Nc1nc(Nc2ccccc2)nc(N2CCOCC2)c1[N+](=O)[O-]	0.2%	?	-46.0%	-9.0%	-4.7
Cc1ccc(-c2nc(NCCCN(C)C)c3ccccc3n2)cc1	/	/	/	33.5%	26.3
O=C(CCc1ccc(S(=O)(=O)NC2CCCCC2)cc1)N(Cc1ccccc1)Cc1ccccc1	?	?	12.6µM*	32.0%	?
c1ccc2c(C3=NNC(=NC4CCCCC4)SC3)c[nH]c2c1	-26.8%	2.2%	-0.3%	33.8%	74.5
COc1ccccc1N(C)S(=O)(=O)c1ccc(C(=O)NCC(C)C)cc1	-23.5%	?	-12.5%	-5.4%	20.9
CCOc1cc(CNc2ccc(N(C)C)cc2)cc(Br)c1OCC(=O)NC(C)(C)C	11.2µM*	?	-10.5%	14.1µM*	-18.2
CCCCNC(=O)c1cccc(-n2c(C)nc3cccnc32)c1	/	-7.3%[46.1 µM]	/	-1.9%	0.0
COc1ccc(C(=O)NCC(c2ccc(N(C)C)cc2)N2CCc3ccccc32)cc1 (stereo not given)	/	?	/	-17.7%	-70.8*
c1ccc2[nH]c3cc4ncnc4cc3nc2c1	-21.3%	-11.2%	-25.0%	6.4%	-87.5*
Cc1nn(C(C)C)c(C)c1CN1CCC(C(=O)Nc2cccc(-c3cccc(F)c3)c2)CC1	10µM*	/	/	-17.1%	30.5
CC1(C)CC2CC(C)(CN2C(=S)Nc2ccccc2)C1 (stereo not given)	16.5%	4.1%	4.9%[46.1 µM]	65.9%	-61.2*
CCC(C)(C)NC(=O)c1ccc(S(=O)(=O)N(C)c2ccccc2OC)cc1	?	-19.2%	-19.9%	-16.9%	28.9
Cc1cc(C)nc(SCC(=O)Nc2cccc(S(=O)(=O)N(C)C)c2)n1	-14.2%	-4.6%	-14.2%[46.1 µM]	?	36.4
Cc1ccc(N(CC(=O)N2CCN(c3ccc(Cl)cc3)CC2)S(=O)(=O)c2c(C)nn(C)c2C)cc1	/	0.0%[46.1 µM]	-0.7%[46.1 µM]	-12.8%	3.3
Cc1cccc(-n2c(C)cc(/C=N/NC(=O)c3cccc([N+](=O)[O-])c3C)c2C)c1	?	?	?	-24.3%	-11.5
SMILES	HCV inhibitor	LASV entry inh	MARV entry inh	FMDV inh	HCMV inh
CN(C(=O)c1nc(-c2cccc(F)c2)n2c1CCCCC2)c1ccccc1F	/	3.6%[46.1 µM]	/	-12.6%	-61.9*
CC(C)COc1ccc(Nc2ncnc3ccc(Br)cc23)cc1	/	9.2%[46.1 µM]	0.7%[46.1 µM]	0.0%	-5.0
Cc1ccc(S(=O)(=O)N(CC(=O)Nc2ccc(Cl)c([N+](=O)[O-])c2)C2CCCCC2)cc1	?	?	?	18.8%	-76.7*
CCOc1ncccc1C(=O)Nc1cc(S(=O)(=O)N(CC)CC)ccc1N1CCOCC1	?	/	/	?	-65.9*
O=c1c2sccc2n(Cc2cc(=O)n3ccccc3n2)c(=O)n1-c1cc(F)ccc1F	/	0.6%[46.1 µM]	-16.1%[46.1 µM]	-27.9%	2.3
Cc1ccc2nc(NC(=O)c3ccc(-c4nc5ccccc5s4)s3)sc2c1	-2.1%	23.6%	-4.6%	17.5%	-32.8
CC1CCCN(S(=O)(=O)c2ccc(C(=O)Nc3nnc(-c4ccccc4Cl)o3)cc2)C1 (stereo not given)	-8.8%	?	?	-12.9%	-98.2*
COc1cccc(Cn2c(=O)n(CC3CCC(C(=O)N4CCCCC4)CC3)c(=O)c3sccc32)c1 (stereo not given)	/	-17.1%[46.1 µM]	/	?	?
CC1CN(CCCCOc2cccc(Oc3ccccc3)c2)CC(C)O1 (stereo not given)	20.1%	?	?	?	-14.4
CS(=O)(=O)NCCCNc1ccc(C(F)(F)F)cc1[N+](=O)[O-]	2.1%	/	/	-7.7%	5.7
CN(C)C(=O)c1ccc(SC(=S)NCc2ccccc2)cc1	/	/	/	35.5µM*	-26.0
Cc1ccc(C)c(N2CCN(C(=O)c3cccc(-n4c(C)nc5cccnc54)c3)CC2)c1	/	?	/	25.1µM*	0.0
COc1ccccc1N(C)S(=O)(=O)c1ccc(C(=O)Nc2ccc3nc(C)sc3c2)cc1	?	?	?	25.1µM*	-84.7*
O=C(CN1C(=O)C2(SCC(=O)N2c2cccc(F)c2)c2ccccc21)NCCc1ccccc1 (stereo not given)	/	1.5%[46.1 µM]	/	1.4%	-107.1*
CCN1C(=O)C(CC(=O)Nc2ccc(OC)cc2)N(CCN2CCOCC2)C1=S (stereo not given)	8.8%	/	/	-16.1%	-0.5
COc1ccc2ccccc2c1CNCCN1CCOCC1	-0.9%	/	/	-5.5%	35.4
CCOc1ccc(NC(=O)c2ccc(NC(=O)c3ccccc3Br)cc2)cc1	5.01µM*	6.1%	?	1.0%	-16.0
CCN(CC)CCNC(=O)CCc1c(C)nc2c(c(C)nn2-c2ccc(C)cc2)c1C	3.55µM*	/	/	-16.2%	-92.9*
CC12Nc3ccccc3C(=O)N1Cc1cnnn1-c1cc3c(cc12)OCO3 (stereo not given)	/	/	/	/	-2.5
O=C(Nc1sc2c(c1-c1nc3ccccc3[nH]1)CCCC2)C1CCCC1	?	10.5%	-11.5%	-2.4%	-13.3
Cc1c(C(=O)N2CCOc3ccccc3C2)sc2ncnc(NCCCN3CCOCC3)c12	/	/	/	-9.8%	/
CCCCn1c2nc3ccccc3nc2c2c(=O)n(CC(C)C)cnc21	-11.9%	/	/	-4.8%	-62.2*
Cc1c(CN2CCC(CO)(CCOc3ccccc3)CC2)[nH]c2c(Cl)cccc12	14.1µM*	/	/	-25.7%	-24.5
CN(CCc1ccccn1)C(=O)c1cc(COc2ccc(F)cc2F)on1	27.0%	-0.2%	-3.5%	6.3%	?
Cc1ccc(C(=O)Nc2cc3ccccc3oc2=O)cc1	-15.6%	2.82µM*	?	2µM*	-66.9*
SMILES	HCV inhibitor	LASV entry inh	MARV entry inh	FMDV inh	HCMV inh
N#C[C@H](c1ccccc1)C1CCN(C(=O)c2ccco2)CC1	/	/	/	/	-8.8
O=C(C1CCCN(S(=O)(=O)c2cccc3nsnc23)C1)N1CCN(c2ccccc2F)CC1 (stereo not given)	/	-20.4%[46.1 µM]	-6.9%[46.1 µM]	-9.5%	?
COc1cccc(NC(=O)c2ccc(CN3CCN(c4ccccc4)CC3)cc2)c1	14.1µM*	?	5.8µM*	?	-67.3*
COc1ccccc1Cn1c(/C=C/c2ccccc2)nc2ccccc21	10µM*	?	?	-18.2%	-24.5
CCOC(=O)N1CCN(S(=O)(=O)c2ccc(OCC(=O)OC)cc2)CC1	15.7%	9.3%	-2.4%	/	-77.7*
CC(/C=C/c1ccccc1)=N/NC(=O)c1cnccn1	-1.8%	12.6%	19.3%[46.1 µM]	24.8%	-0.9
COc1cc(/C=N/NC(=S)NC2CC3C=CC2C3)cc(OC)c1OC (stereo not given)	?	?	?	?	-61.0*
CN1C(=O)[C@]2(c3ccccc31)[C@H]1CCCC=C1C(C#N)=C(N)C2(C#N)C#N	/	/	-5.9%	/	/
